CSC inhib – cancer stem cell viability inhibitors, primary screen, luminescence; actives 1.1% (n = 300,000); cancer stem cell-like cells viability; AID 2717, 2010; inhibition, % at 7.5 µM; in the data active = inhibition above about 75%; inconclusive = no clear call, values can overlap the other calls; tested in HMLE shEcad cells
GRIN3A LBD mod – binders of NR3A ligand-binding domain, primary screen, biophysical, differential scanning fluorimetry, uHTS; Glutamate receptor ionotropic, NMDA 3A (GRIN3A) ligand-binding domain; NR3A LBD differential scanning fluorimetry, Tm shift; 0% = protein alone, 100% = glycine-bound protein; Tm shift relative to glycine control, % at 25 µM; actives 2.5% (n = 340,000);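 active = melting temperature shift of at least 10% of the positive control shift, at one fixed dose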
Beta apoptosis – inhibitors of cytokine-induced beta cell apoptosis, primary screen, luminescence; actives 0.8% (n = 300,000); protection from apoptosis, % (test concentration not listed); INS-1E cytokine-induced death, ATP luminescence, 48 h; percent of positive-control rescue, neutral wells zero;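 active = Every replicate reaches about 75%, or at least half do and their mean reaches it too, limit read from the data; inconclusive = At least half of replicates reach the limit but their mean does not; inactive = Under half of replicates reach the limit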;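 also: higher means more ATP so stronger rescue from cytokine killing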
SKKanGAS inh – S. pyogenes SKKanGAS growth inhibitors in kanamycin, primary screen, streptokinase expression inhibitor project, SKKanGAS strain, BacTiter-Glo luminescence; 6 h; inhibition, % at 7.5 µM; actives 1.3% (n = 300,000);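 active = mean replicate score, as percent of positive control median, at least 50; inconclusive = mean below 50 but one replicate at or above 50; inactive = mean and every replicate below 50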;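 also: strain carries kanamycin resistance gene driven by streptokinase promoter and grows in 40 µg/ml kanamycin; loss of luminescence reflects streptokinase promoter inhibition or plain growth inhibition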
MPTP inh – mitochondrial permeability transition pore inhibitors, primary screen, biochemical, isolated mouse mitochondria, absorbance. Ca2+ swelling absorbance, 30 min. inhibition, % at 10 µM. actives 1.4% (n = 360,000);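 active = inhibition of 50% or more, scaled per plate between neutral and stimulator controls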
Mdm2 MdmX PPI – inhibitors of human Mdm2-MdmX association, primary screen, cell-based, luminescence, split luciferase, SaOS-2, uHTS. SaOS-2 split-luciferase Mdm2/MdmX complementation. inhibition, % at 8 µM. actives 3% (n = 330,000). AID 485346, 2010;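 active = inhibition of at least 50% at 8 µM in the primary screen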
Target sequence (O15151 whole entry, looked up): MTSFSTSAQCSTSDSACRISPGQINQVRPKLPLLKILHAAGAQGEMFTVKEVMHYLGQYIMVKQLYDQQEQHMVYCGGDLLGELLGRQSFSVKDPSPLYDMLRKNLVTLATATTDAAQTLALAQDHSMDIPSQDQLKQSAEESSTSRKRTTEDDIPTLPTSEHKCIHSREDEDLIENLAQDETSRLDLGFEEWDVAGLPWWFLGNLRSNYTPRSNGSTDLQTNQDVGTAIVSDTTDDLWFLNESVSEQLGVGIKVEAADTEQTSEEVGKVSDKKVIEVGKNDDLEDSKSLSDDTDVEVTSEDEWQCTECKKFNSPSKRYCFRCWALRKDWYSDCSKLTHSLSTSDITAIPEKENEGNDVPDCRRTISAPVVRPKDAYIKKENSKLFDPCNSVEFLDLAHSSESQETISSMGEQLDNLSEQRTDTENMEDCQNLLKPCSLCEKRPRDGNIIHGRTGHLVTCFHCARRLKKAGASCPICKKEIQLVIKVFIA
Target sequence (Q00987 whole entry, looked up): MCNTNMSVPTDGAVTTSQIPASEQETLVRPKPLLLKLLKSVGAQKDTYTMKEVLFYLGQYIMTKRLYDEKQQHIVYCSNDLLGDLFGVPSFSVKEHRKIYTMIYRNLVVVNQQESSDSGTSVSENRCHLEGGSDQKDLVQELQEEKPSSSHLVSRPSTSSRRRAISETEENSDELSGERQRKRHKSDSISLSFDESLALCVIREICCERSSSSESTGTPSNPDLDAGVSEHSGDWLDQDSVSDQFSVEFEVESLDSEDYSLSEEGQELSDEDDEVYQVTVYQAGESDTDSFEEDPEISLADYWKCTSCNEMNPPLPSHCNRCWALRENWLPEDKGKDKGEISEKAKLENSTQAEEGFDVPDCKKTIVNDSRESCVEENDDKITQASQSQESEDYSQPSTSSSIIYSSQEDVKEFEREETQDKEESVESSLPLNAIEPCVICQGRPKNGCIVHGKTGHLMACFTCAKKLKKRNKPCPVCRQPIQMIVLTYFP
Mdm2 MdmX conf – Mdm2-MdmX complex disruptors, retested hits, confirmation, luminescence, single concentration | AID 489028, 2010 | Mdm2-MdmX binding, luminescent assay | inhibition, % at 8 µM | shares compounds with Mdm2 MdmX PPI | actives 55% (n = 10,000); in the data active = inhibition above about 40%
Full FLuc ctr – full-length luciferase signal inhibition, confirmation, counter-screen for Mdm2/MdmX interaction inhibitor project, cell-based, single concentration, SaOS-2; inhibition, % at 8 µM; shares compounds with Mdm2 MdmX PPI; SaOS-2 full-length luciferase counterscreen, luminescence; actives 77% (n = 6,200);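 active = mean inhibition at 8 µM reaching about 37%, which flags the compound as non-specific, limit read from the data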;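 also: p53-null SaOS-2 cells with luciferase driven by a doxycycline-inducible promoter; compound on cells about two nights before reading with doxycycline added after day one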
Hits are given with their value; i = inactive; ? = inconclusive; nt = no result given. Rows were chosen to be rich in hits. Some 6.9% of all compounds tested hit in one or more screens of this group.

SMILES	CSC inhib	GRIN3A LBD mod	Beta apoptosis	SKKanGAS inh	MPTP inh	Mdm2 MdmX PPI	Mdm2 MdmX conf	Full FLuc ctr
COc1cc(/C=C(/C#N)c2nc3ccccc3[nH]2)ccc1Oc1ncccc1[N+](=O)[O-]	i	i	i	i	i	67.9	i	nt
COc1ccc(-c2cc(C(F)(F)F)nc(S(=O)(=O)CCCC(=O)Nc3cccc(O)c3)n2)cc1OC	nt	i	nt	i	i	73.1	i	nt
COc1ccccc1CN1CCC(CNS(=O)(=O)c2cc(-c3cc(C)no3)ccc2C)CC1	i	i	i	i	i	56	44	75
CCOc1ccccc1N1CCN(C(=O)CSc2ccc3c(c2)OCCO3)CC1	nt	i	i	nt	i	i	nt	nt
Cc1ccc(/C=C2/Sc3ccc(C(=O)NCc4ccccn4)cc3NC2=O)cc1	i	i	i	i	i	70	i	nt
Cc1sc(NC(=O)c2sc3nc4c(C)cccc4cc3c2N)c(C#N)c1C	nt	19.1	i	i	i	i	nt	nt
COc1ccc(S(=O)(=O)N2CCCC2)cc1C(=O)O	i	i	i	i	i	i	nt	nt
Cc1ccc(NC(=S)NNC(=S)Nc2ccc(C)cc2C)cc1	i	11	i	i	i	71	52	94
Cc1ccc(N2C(=O)c3cccc4c(N)ccc(c34)C2=O)c2cccnc12	i	i	i	i	i	62	61	80
Cc1ccc(NCN2C(=O)c3ccccc3C2=O)cc1Cl	nt	nt	nt	nt	i	nt	nt	nt
Cc1ccc(NC(=O)C2COc3ccccc3O2)cc1S(=O)(=O)N1CCOCC1 (centres undefined)	nt	i	i	nt	i	i	nt	nt
Cc1nc(C(=O)O)cc2c1[nH]c1ccccc12	i	i	i	i	i	i	nt	nt
O=C(COc1ccc(-c2nnco2)cc1)Nc1c(Cl)cccc1C(F)(F)F	i	i	nt	i	i	i	nt	nt
Cn1c(N)c(C(=O)CSc2nc3ccccc3c(=O)n2Cc2ccccc2)c(=O)n(C)c1=O	i	i	i	i	i	89	44	90
O=C(Nc1ccc(Cl)c(Cl)c1)N1CCOCC1	i	i	i	i	i	i	nt	nt
COc1ccc(N(C(=O)c2cnccn2)C(C(=O)NC2CCCCC2)c2ccc(Cl)cc2)cc1 (centres undefined)	nt	i	i	i	i	i	nt	nt
Cc1ccc(S(=O)(=O)N2CCN(C(=O)c3nn(C(C)C)c(=O)c4ccccc34)CC2)cc1C	i	i	i	i	i	i	nt	nt
O=C(c1cc(-c2ccccc2Cl)nc2ccc(Br)cc12)N1CCN(c2ccccn2)CC1	i	i	106.0	i	i	73.7	i	nt
COc1cc2nc(Nc3ccc(C)c(Cl)c3)nc(N)c2cc1OC	105.9	27.6	i	i	i	92.6	66.0	87.8
CC(C)(C)c1ccc(C(=O)Nc2ccc(Cl)cc2)cc1	i	i	i	i	i	i	nt	nt
CCc1ccc(CNC(=O)CCS(=O)(=O)Cc2ccc(C)cc2)cc1	i	i	i	i	i	i	nt	nt
Cc1nc2c(-c3ccccc3)cnn2c(N)c1-c1ccccc1	i	i	i	i	i	83	77	148
CN1CCN(c2cc(-c3cc(O)c4ncccc4c3)ccn2)CC1	i	i	i	nt	i	60.1	45.5	i
Cc1c(C(=O)NN)sc(=S)n1C	i	i	i	i	i	i	nt	nt
O=C(CSc1nc2nc(-c3cccs3)cc(C(F)(F)F)c2c(=O)[nH]1)NCc1ccco1	i	i	i	i	i	i	nt	nt
SMILES	CSC inhib	GRIN3A LBD mod	Beta apoptosis	SKKanGAS inh	MPTP inh	Mdm2 MdmX PPI	Mdm2 MdmX conf	Full FLuc ctr
CCOc1ccccc1CNC(=O)c1nn(CC)cc1[N+](=O)[O-]	i	i	i	i	i	i	nt	nt
COc1ccc(CN([C@H](CO)CC(C)C)S(=O)(=O)N(Cc2ccccc2)[C@H](CO)CC(C)C)cc1	nt	i	i	nt	i	61.6	i	nt
CCCn1c(=N)c(C(=O)NCc2ccc3c(c2)OCO3)cc2c(=O)n3cccc(C)c3nc21	i	i	i	i	i	70	i	nt
Cc1ccc(-c2cc(C(=O)N3CCN(c4ccccc4O)CC3)c3ccccc3n2)o1	i	i	i	i	i	i	nt	nt
O=C(NCc1ccc(F)cc1)c1cccc2c1C(=O)c1ccc(Cl)cc1S2(=O)=O	i	nt	i	nt	nt	i	nt	nt
c1ccc(C2=Nn3c(nnc3-c3cc(-c4ccccc4)n[nH]3)SC2)cc1	i	i	nt	i	i	79	i	nt
COc1cc(/C=N/NC(=O)c2cc(-c3cccc(OC(C)C)c3)nc3ccccc23)ccc1O	i	11	i	i	i	88	59	57
CN(C)CCN1C(=O)C2C(C(=O)Nc3cc(Cl)cc(Cl)c3)C3C=CC2(O3)C1C(=O)NC1CCCCC1 (centres undefined)	i	i	i	i	i	i	nt	nt
COc1ccccc1N1CCN(C2CCN(C3CCC(c4ccccc4)CC3)CC2)CC1 (centres undefined)	i	nt	i	i	nt	60	i	nt
COc1ccc(S(=O)(=O)N2CCN(C(=O)C3CC(=O)N(c4ccccc4F)C3)CC2)cc1OC (centres undefined)	nt	i	nt	nt	i	nt	nt	nt
Cc1ccc(Sc2nnc(Cc3ccccc3)c3ccccc23)cc1	i	i	i	i	i	53.3	i	nt
O=C(Nc1ccc2c(c1)oc1ccccc12)c1ccncc1	i	15	i	i	i	i	nt	nt
CCn1cc(C(=O)NCc2ccc3c(c2)OCO3)c(=O)c2cc(F)c(N3CCN(C(=O)c4ccco4)CC3)cc21	i	i	i	54	i	i	nt	nt
COc1cccc(C(=O)Nc2cc(C)on2)c1	nt	nt	nt	nt	i	nt	nt	nt
CC1CCCC(C)N1C(=O)COC(=O)c1cccs1 (centres undefined)	i	i	i	nt	i	i	nt	nt
O=C(NNC(=O)c1cccc2ccccc12)c1ccccc1O	i	i	i	i	i	52	42	60
CCc1ccc(/C=N/NC(=O)c2cc(C3CC3)nc3ccc(Br)cc23)s1	i	i	i	i	i	63	55	54
COC(=O)[C@@]12CCCCN1[C@H](c1ccc(-c3cc(C(C)=O)cs3)cc1)[C@H]1C(=O)N(C)C(=O)[C@H]12	i	i	i	i	i	67	i	nt
Fc1cnc(N/N=C/c2ccc(-c3ccc(Br)cc3)o2)nc1N1CCOCC1	i	i	i	i	i	59	i	nt
COc1ccc2c(c1)[C@H]1[C@H](CO2)[C@H](c2ccccc2)[C@]2(C)C(=O)N(Cc3ccc(C)cc3)CC(=O)N12	nt	i	i	nt	i	i	nt	nt
COc1ccc(OC)c(/C=C2\SC(=S)N(Cc3cccnc3)C2=O)c1	i	i	i	i	i	73	44	49
